From PubChem BioAssay (Tox21)
Records with an inconclusive call do not appear. Where a call stands in place of a potency, no number is given. Active and inactive are the calls of the source. Unless noted, the call rests on the fitted dose curve; in most records, active means well fitted curve in the direction sought with a large enough effect in the repeat runs; inconclusive means weak or mixed curves; inactive means no such curve, though single readings can be large; an effect the other way counts as inactive or inconclusive.

How the values were obtained:
[1] = target: Estrogen receptor (Homo sapiens) (UniProt P03372); test: qHTS assay to identify small molecule antagonists of the estrogen receptor alpha (ER-alpha) signaling pathway using the BG1 cell line in the presence of 0.1 nM 17-beta-estradiol (AID 1259244); further: nearly all actives have a fitted effect of over 50% in size; further: potency means the concentration at half of the fitted maximal effect
Sequence of Estrogen receptor (Homo sapiens) (P03372 whole entry, looked up): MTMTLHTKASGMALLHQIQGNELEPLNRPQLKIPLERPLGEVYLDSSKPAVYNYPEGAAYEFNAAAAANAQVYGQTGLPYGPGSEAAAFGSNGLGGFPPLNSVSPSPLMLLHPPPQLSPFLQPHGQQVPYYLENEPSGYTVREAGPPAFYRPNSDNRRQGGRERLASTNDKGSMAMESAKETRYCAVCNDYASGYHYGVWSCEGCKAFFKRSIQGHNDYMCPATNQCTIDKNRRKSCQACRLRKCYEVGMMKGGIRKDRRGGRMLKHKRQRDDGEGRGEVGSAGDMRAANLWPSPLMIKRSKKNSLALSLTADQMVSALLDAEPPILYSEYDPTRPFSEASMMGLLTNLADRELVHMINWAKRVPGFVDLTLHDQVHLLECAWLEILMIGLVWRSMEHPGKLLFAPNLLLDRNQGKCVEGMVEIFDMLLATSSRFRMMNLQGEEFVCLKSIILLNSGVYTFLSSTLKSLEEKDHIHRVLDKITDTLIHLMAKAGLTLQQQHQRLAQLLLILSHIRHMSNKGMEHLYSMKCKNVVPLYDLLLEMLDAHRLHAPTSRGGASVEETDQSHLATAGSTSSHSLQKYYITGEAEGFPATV
In short: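 Antagonist mode: compounds in DMSO are pinned onto VM7Luc4E2 reporter cells, 0.1 nM final 17beta-estradiol is added, and after 22 h at 37C luciferase luminescence is measured with ONE-Glo.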

[2] = qHTS assay to identify small molecule HDAC inhibitors (AID 1259364);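 further: wild-type HCT-116 cells with endogenous class I/II HDAC activity; top concentration of the series differs between compounds; nearly all actives have a fitted effect of over 45% in size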
In short: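 Cells (HCT-116, wild type) are seeded at 1,500 per well, incubated overnight, treated with compound in DMSO for 2 hr, then developed with HDAC-Glo I/II reagent for 30 min at room temperature.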

[3] = qHTS assay to identify small molecule HDAC inhibitors - cell viability counter screen (AID 1259365); further: series mostly up to about 92 µM; nearly all actives have a fitted effect of over 50% in size
In short: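 After overnight seeding at 1,500 cells per well, wild-type HCT-116 cultures took up compounds in DMSO for 2hr at 37 C. Viable cell content came from luminescence with CellTiter-Glo.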

[4] = qHTS assay to identify small molecule agonists of the sonic hedgehog signaling (Shh) pathway - cell viability counter screen (AID 1259366); further: nearly all actives have a fitted effect of over 50% in size; further: potency means the concentration at half of the fitted maximal effect
In short: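 Same-well cytotoxicity read. Gli1-Luc reporter 3T3 cells; compounds 24hr, 37C/5% CO2; CellTiter-Fluor fluorescence.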

[5] = qHTS assay to identify small molecule antagonists of the sonic hedgehog signaling (Shh) pathway - cell viability counter screen (AID 1259367); further: nearly all actives have a fitted effect of over 55% in size; further: potency means the concentration at half of the fitted maximal effect
In short: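 Conditioned medium drove Shh signaling in 3T3 Gli1-Luc cells exposed to compounds at 37C and 5% CO2. Viability was determined from CellTiter-Fluor fluorescence, with reagent incubated 1 hr after 23 hr of treatment.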

[6] = qHTS assay to identify small molecule agonists of the androgen receptor (AR) signaling pathway in the presence of an antagonist - cell viability counter screen (AID 1259379); further: nearly all actives have a fitted effect of over 25% in size; further: potency means the concentration at half of the fitted maximal effect
In short: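 Cytotoxicity is assessed by CellTiter-Fluor in MDA-kb2 cells carrying an MMTV-driven luciferase reporter. Cells receive 3.0uM nilutamide plus compounds at 15 concentrations and incubate 16 hr at 37C without CO2 before fluorescence reading.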

[7] = qHTS assay to identify small molecule agonists of the estrogen receptor beta (ER-beta) signaling pathway - cell viability counter screen (AID 1259380); further: nearly all actives have a fitted effect of over 30% in size; further: potency means the concentration at half of the fitted maximal effect
In short: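 Cytotoxicity is measured in parallel with the reporter screen: after 16 hr compound exposure at 37C and a 2 hr LiveBLAzer step, CellTiter-Glo is added to the same ER-beta-UAS-bla HEK293T wells and luminescence read after 30 min.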

[8] = qHTS assay to identify small molecule antagonists of the estrogen receptor beta (ER-beta) signaling pathway - cell viability counter screen (AID 1259382); further: nearly all actives have a fitted effect of over 55% in size; further: potency means the concentration at half of the fitted maximal effect
In short: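 Cytotoxicity counter screen multiplexed with the beta-lactamase antagonist assay: GripTite HEK293T ER-beta-bla cells were treated 16 hr with test chemicals in the presence of 1nM 17-beta-estradiol, and viability was measured by CellTiter-Glo.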

[9] = target: Estrogen receptor (Homo sapiens) (UniProt P03372); test: qHTS assay to identify small molecule agonists of the estrogen receptor alpha (ER-alpha) signaling pathway in the presence of an antagonist (AID 1259383; calls by dose curve; further: top concentration of the series differs between compounds; nearly all actives have a fitted effect of over 15% in size)
In short: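 Agonist-mode confirmation in the presence of the ER antagonist ICI-182,780 at 10.0nM final. Breast-derived VM7Luc4E2 reporter cells were exposed to compounds for 22hr, and ERE-driven luciferase was quantified by luminescence.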

[10] = qHTS assay to identify small molecule agonists of the estrogen receptor alpha (ER-alpha) signaling pathway in the presence of an antagonist - cell viability counter screen (AID 1259386);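 further: series mostly up to about 92 µM; cells exposed to compounds for 22 h at 37 °C before the viability read; nearly all actives have a fitted effect of over 30% in size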
In short: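 Cytotoxicity was measured in parallel with the ERE-luciferase agonist screen, in the same wells. The cells were VM7Luc4E2, which endogenously express ER-alpha, and treatment was with compounds plus 10.0nM ICI-182,780 for 22hr.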

[11] = qHTS assay to identify small molecule agonists of the sonic hedgehog signaling (Shh) pathway (AID 1259368; calls by dose curve;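 further: NIH/3T3-derived 3T3Gli1-Luc cells carrying a stable Gli1-driven firefly luciferase reporter; series mostly up to about 92 µM; nearly all actives have a fitted effect of over 15% in size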)
In short: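 Cells of a mouse NIH/3T3 clone stably expressing luciferase under the Gli1 transcriptional response element are exposed to test chemicals for 24 hr at 37 C. Pathway activation is detected as a rise in luminescence.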

[12] = qHTS assay to identify small molecule antagonists of the sonic hedgehog signaling (Shh) pathway (AID 1259369; calls by dose curve; further: nearly all actives have a fitted effect of over 45% in size; further: potency means the concentration at half of the fitted maximal effect)
In short: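 Cells are plated and held 4hr at 37 C, compounds (DMSO) are pinned in, conditioned medium is added to stimulate the pathway, and after 24hr luciferase reagent is added for 30min before luminescence is read.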

[13] = target: Estrogen receptor beta (Homo sapiens) (UniProt Q92731); test: qHTS assay to identify small molecule agonists of the estrogen receptor beta (ER-beta) signaling pathway (AID 1259377; active means well fitted activation curve with a large enough effect in the signal ratio in the repeat runs, not every such curve was filed as active; the % refers to the signal ratio)
Sequence of Estrogen receptor beta (Homo sapiens) (Q92731 whole entry, looked up): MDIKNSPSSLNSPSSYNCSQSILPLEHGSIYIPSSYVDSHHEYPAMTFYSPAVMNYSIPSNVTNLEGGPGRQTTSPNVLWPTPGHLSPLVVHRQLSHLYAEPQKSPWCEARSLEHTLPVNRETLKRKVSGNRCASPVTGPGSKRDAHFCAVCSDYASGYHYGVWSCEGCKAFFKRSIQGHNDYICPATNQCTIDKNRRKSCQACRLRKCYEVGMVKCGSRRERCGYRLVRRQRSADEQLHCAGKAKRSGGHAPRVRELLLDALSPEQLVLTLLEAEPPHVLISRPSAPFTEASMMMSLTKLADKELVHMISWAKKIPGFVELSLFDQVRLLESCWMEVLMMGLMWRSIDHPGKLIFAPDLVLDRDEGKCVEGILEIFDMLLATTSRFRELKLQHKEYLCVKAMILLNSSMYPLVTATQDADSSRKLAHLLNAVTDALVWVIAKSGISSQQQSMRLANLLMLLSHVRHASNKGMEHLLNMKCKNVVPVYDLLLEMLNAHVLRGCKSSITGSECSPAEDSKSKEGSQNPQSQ
In short: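 Read-out: beta-lactamase FRET fluorescence. Cell line: ER-beta-UAS-bla HEK293T in 2% charcoal-stripped FBS. Exposure: 16 hr at 37C. Substrate step: 2 h at room temperature.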

[14] = target: Estrogen receptor beta (Homo sapiens) (UniProt Q92731); test: qHTS assay to identify small molecule antagonists of the estrogen receptor beta (ER-beta) signaling pathway (AID 1259378; active means well fitted inhibition curve with a large enough effect in the signal ratio in the repeat runs, not every such curve was filed as active; the % refers to the signal ratio; further: potency means the concentration at half of the fitted maximal effect)
In short: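 ER-beta-UAS-bla HEK293T (GripTite) cells in 2% charcoal-stripped FBS medium were preincubated 6 hr at 37C, dosed with compound, then stimulated with 1 nM E2 (final) for 16 hr; beta-lactamase reporter read by B/G FRET fluorescence after 2 hr substrate loading.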

[15] = qHTS assay to identify small molecule agonists or antagonists of the thyroid stimulating hormone receptor (TSHR) signaling pathway - wild type cell line counter screen (AID 1259384; calls by dose curve)
In short: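 Wild-type HEK293 cells were plated 18 h at 37 C/5% CO2, pin-dosed with compound plus Ro20-1724 medium, held 30 min at room temperature, then given cAMP-d2 and anti-cAMP-cryptate; fluorescence was read after 1 h. Fifteen concentrations, triplicate.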

[16] = target: Thyrotropin receptor (Homo sapiens) (UniProt P16473); test: qHTS assay to identify small molecule antagonists of the thyroid stimulating hormone receptor (TSHR) signaling pathway (AID 1259385; calls by dose curve; further: nearly all actives have a fitted effect of over 20% in size)
Sequence of Thyrotropin receptor (Homo sapiens) (P16473 whole entry, looked up): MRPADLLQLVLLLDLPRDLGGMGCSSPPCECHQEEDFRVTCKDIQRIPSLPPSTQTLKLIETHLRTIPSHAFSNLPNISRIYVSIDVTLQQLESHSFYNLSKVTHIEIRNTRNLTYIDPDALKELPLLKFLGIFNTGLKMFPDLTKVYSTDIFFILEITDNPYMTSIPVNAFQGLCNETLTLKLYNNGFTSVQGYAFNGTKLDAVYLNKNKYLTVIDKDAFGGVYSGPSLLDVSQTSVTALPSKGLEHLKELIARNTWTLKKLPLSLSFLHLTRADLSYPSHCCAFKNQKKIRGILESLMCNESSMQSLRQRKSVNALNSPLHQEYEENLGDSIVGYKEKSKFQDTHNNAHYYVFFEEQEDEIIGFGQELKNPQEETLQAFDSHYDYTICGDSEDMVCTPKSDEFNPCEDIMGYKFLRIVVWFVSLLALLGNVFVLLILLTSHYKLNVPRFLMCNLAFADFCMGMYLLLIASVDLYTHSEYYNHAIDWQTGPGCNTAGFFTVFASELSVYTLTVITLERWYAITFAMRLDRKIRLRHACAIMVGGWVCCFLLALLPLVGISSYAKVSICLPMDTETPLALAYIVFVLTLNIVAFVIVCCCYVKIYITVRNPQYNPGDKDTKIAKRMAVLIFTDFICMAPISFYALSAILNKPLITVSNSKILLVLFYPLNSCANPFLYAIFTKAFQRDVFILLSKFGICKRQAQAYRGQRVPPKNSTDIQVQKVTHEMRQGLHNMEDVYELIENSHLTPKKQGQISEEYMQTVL
In short: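 TSHR-HEK293 cells were plated and held 18 h at 37C/5% CO2, then given compound plus Ro20-1724 and stimulated with TSH at 1.5 ng/mL final. After 30 min at room temperature, cAMP was detected with cAMP-d2/anti-cAMP-cryptate (1 h) by fluorescence.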

[17] = target: Androgen receptor (Homo sapiens) (UniProt P10275); test: qHTS assay to identify small molecule antagonists of the androgen receptor (AR) signaling pathway using the MDA cell line in the presence of 0.5 nM R1881 (AID 1259243); further: nearly all actives have a fitted effect of over 50% in size
Sequence of Androgen receptor (Homo sapiens) (P10275 whole entry, looked up): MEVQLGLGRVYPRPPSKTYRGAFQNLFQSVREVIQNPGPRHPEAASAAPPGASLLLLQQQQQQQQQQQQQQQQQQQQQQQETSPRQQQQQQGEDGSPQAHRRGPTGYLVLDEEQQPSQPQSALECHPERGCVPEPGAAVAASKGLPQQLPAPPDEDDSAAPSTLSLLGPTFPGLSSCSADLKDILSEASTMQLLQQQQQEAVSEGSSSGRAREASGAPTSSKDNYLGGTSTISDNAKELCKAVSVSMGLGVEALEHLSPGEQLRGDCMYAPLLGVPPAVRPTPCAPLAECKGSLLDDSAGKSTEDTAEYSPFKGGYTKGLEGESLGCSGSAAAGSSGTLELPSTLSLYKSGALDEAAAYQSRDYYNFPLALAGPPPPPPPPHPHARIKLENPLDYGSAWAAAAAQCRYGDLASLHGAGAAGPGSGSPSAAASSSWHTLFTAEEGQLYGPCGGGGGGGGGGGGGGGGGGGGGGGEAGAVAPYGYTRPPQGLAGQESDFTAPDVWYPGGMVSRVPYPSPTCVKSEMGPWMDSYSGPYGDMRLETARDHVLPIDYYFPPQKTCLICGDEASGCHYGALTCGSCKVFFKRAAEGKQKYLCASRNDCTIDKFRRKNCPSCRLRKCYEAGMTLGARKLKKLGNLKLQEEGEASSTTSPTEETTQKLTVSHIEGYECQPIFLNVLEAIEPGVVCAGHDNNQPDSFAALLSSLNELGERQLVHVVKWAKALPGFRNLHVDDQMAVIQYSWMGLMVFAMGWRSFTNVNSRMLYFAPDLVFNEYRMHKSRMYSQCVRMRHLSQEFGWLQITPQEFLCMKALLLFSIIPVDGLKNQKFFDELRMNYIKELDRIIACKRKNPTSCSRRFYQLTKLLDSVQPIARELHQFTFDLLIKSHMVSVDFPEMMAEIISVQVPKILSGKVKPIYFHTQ
In short: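 Stably transfected MDA-kb2 cells express luciferase from an MMTV promoter bearing both AR and GR response elements. Compounds plus 0.5 nM R1881 (final) were incubated 16 hr at 37C without CO2, then luminescence measured.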

[18] = target: Androgen receptor (Homo sapiens) (UniProt P10275); test: qHTS assay to identify small molecule agonists of the androgen receptor (AR) signaling pathway in the presence of an antagonist (AID 1259381; calls by dose curve; further: nearly all actives have a fitted effect of over 15% in size; further: potency means the concentration at half of the fitted maximal effect)
In short: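 Agonist-mode confirmation screen: human MDA-kb2 cells stably expressing luciferase under an MMTV promoter bearing AR and GR response elements, co-treated with 3.0uM nilutamide (final). Luminescence measured after 16hr compound incubation.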

[19] = qHTS assay to identify small molecule phospholipidosis (PLD) inducers (AID 1259344; active means well fitted curve in the direction sought with a large enough effect; an effect the other way counts as inactive or inconclusive)
In short: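 After 4 h attachment on collagen I, HepG2 cells were dosed with compound alongside LipidTOX Red, kept 24 h at 37 C, fixed, and imaged for lamellar phospholipid pits.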

| Structure (SMILES) | Potency [1] | Potency [2] | Potency [3] | Potency [4] | Potency [5] | Potency [6] | Potency [7] | Potency [8] | Potency [9] | Potency [10] | Potency [11] | Potency [12] | Potency [13] | Potency [14] | outcome [15] | Potency [16] | Potency [17] | Potency [18] | outcome [19] |
| --- | --- | --- | --- | --- | --- | --- | --- | --- | --- | --- | --- | --- | --- | --- | --- | --- | --- | --- | --- |
| Nc1ccc(S(=O)(=O)O)cc1 | inactive | inactive | inactive | inactive | inactive | inactive | inactive | inactive | inactive | inactive |  |  |  |  |  |  |  |  |  |
| CC(=O)Nc1ccccc1C | inactive | inactive | inactive | inactive | inactive | inactive | inactive | inactive |  | inactive | inactive | inactive | inactive | inactive | inactive | inactive |  |  |  |
| C1COCO1 | inactive | inactive | inactive | inactive | inactive | inactive | inactive | inactive | inactive | inactive | inactive | inactive | inactive | inactive | inactive |  |  |  |  |
| CCOC(=O)C(C)Oc1ccc(Oc2nc3ccc(Cl)cc3o2)cc1 (stereo not drawn) |  | inactive | inactive | inactive | inactive | inactive | inactive | inactive |  | inactive | inactive | inactive | inactive |  |  |  | inactive | inactive |  |
| Nc1ccc(C(=O)OCCCOC(=O)c2ccc(N)cc2)cc1 |  | inactive | inactive | inactive | inactive | inactive | 17.2 µM (active) |  | inactive |  | inactive |  |  |  |  |  |  |  |  |
| COCCOC |  | inactive |  | inactive | inactive |  |  | inactive |  | inactive | inactive | 4.13 µM (active) | inactive | inactive | inactive | inactive |  |  |  |
| O=C(CCCN1CCN(c2ccc(F)cc2)CC1)NC1c2ccccc2CSc2ccccc21 (stereo not drawn) |  | inactive | inactive |  |  | inactive |  |  | inactive | inactive | inactive |  | inactive |  | inactive |  |  |  | inactive |
| CCC1(C)CC(=O)NC1=O (stereo not drawn) | inactive | inactive | inactive | inactive | inactive | inactive | inactive | inactive | inactive |  |  | inactive |  |  |  |  |  |  | inactive |
| Cc1nc2ccccn2c(=O)c1CCN1CCC(C(=O)c2ccc(F)cc2)CC1 |  | inactive | inactive | inactive | inactive | inactive |  |  |  |  | inactive |  | inactive | inactive |  |  |  |  |  |
| CNCCCC1c2ccccc2C=Cc2ccccc21 | inactive | inactive | inactive |  |  |  | 23.7 µM (active) | 18.8 µM (active) | inactive | inactive | inactive |  | inactive |  | inactive |  |  |  |  |
| CC(C)OCC1CO1 (stereo not drawn) | inactive | inactive |  | inactive |  | inactive | inactive | inactive | inactive | inactive | inactive |  | inactive | inactive |  |  |  |  |  |
| CCNC(=O)N1CCN(CCCC(c2ccc(F)cc2)c2ccc(F)cc2)CC1 | 18.8 µM (active) | inactive |  |  | inactive | 26.6 µM (active) |  | inactive |  |  | inactive | 3.35 µM (active) | inactive | 21.1 µM (active) | inactive | inactive |  |  | inactive |
| CCCCCC=CCC=CCCCCCCCC(=O)OCC | inactive | inactive | inactive | inactive | inactive | inactive | 29.8 µM (active) | inactive |  |  | inactive | inactive | inactive |  | inactive | inactive |  |  |  |
| CCCCCCCCCCCC[N+](C)(C)CC(=O)[O-] | inactive | inactive | inactive | inactive | inactive | inactive | 24.3 µM (active) |  |  |  | inactive | inactive | inactive | inactive | inactive | inactive |  |  |  |
| O=C(N[C@@H](c1ccccc1)[C@@H]1CCCCN1)c1cccc(C(F)(F)F)c1Cl |  | inactive | inactive | 30.6 µM (active) | 54.5 µM (active) | 17.2 µM (active) | 54.5 µM (active) | 61.1 µM (active) |  | inactive |  |  | inactive | 43.3 µM (active) | inactive |  |  |  |  |
| Cc1ccc(S(=O)(=O)NC2CCCCC2)cc1 | inactive | inactive | inactive | inactive | inactive | inactive | inactive |  |  |  | inactive |  | inactive | inactive | inactive | inactive |  |  |  |
| O=C(CCCN1CCC(O)(c2ccc(Br)cc2)CC1)c1ccc(F)cc1 | inactive | inactive |  | inactive | inactive | inactive | 23.7 µM (active) |  | inactive | inactive | inactive |  | inactive |  | inactive |  |  |  |  |
| CCCCCCOC(=O)CCCCCCCC(=O)OCCCCCC |  | inactive | inactive | inactive | inactive | inactive | inactive | inactive |  | inactive |  | inactive |  |  | inactive | inactive |  |  |  |
| CCOC(=O)CC(=O)C(=O)OCC |  |  |  | inactive | inactive |  | 8.63 µM (active) |  | inactive |  | inactive | inactive | inactive | 48.6 µM (active) | inactive | inactive |  | 1.54 µM (active) |  |
| Cc1nccn1-c1ccc(Sc2cccc(C3(C(N)=O)CCOCC3)c2)cc1 | 3.06 µM (active) |  | inactive | inactive | inactive | 8.63 µM (active) |  | inactive |  |  | inactive | 3.06 µM (active) | inactive |  | inactive |  |  |  |  |
| CC1(C)C2=CCCC(C)(C)[C@]23CC[C@H]1C3 |  |  | inactive | inactive | inactive | inactive |  |  |  | inactive | inactive |  |  |  | inactive | inactive | inactive | inactive |  |
| COCCOC(=O)C1=C(C)NC(C)=C(C(=O)OC/C=C/c2ccccc2)C1c1cccc([N+](=O)[O-])c1 (stereo not drawn) |  | inactive |  |  | inactive | inactive | inactive |  | inactive |  | inactive |  |  |  | inactive |  |  |  | inactive |
